Pf apPOL inh = Pf-apPOL DNA polymerase inhibition | Recombinant Pf-apPOL, molecular beacon fluorescence, 1.5 h | inhibition, % at 10 µM | hit rate 0.25% among 210,000
mHTT CaM bind = mHTT-calmodulin interaction abrogation | P42858 | AlphaScreen His-mHTT/GST-CaM binding, luminescence | inhibition, % at 15 µM | hit rate 3.6% among 190,000 | AID 1671202
Numbers stand for hits; n = inactive; x = no result shown; ! = not active in a repeat. Shown are actives, neighbours in structure and some others; about 3.5% of the full set was active somewhere. No stated cut-off is given here; in the data, active means inhibition above about 50%; inactive means the rest.

SMILES	Pf apPOL inh	mHTT CaM bind
COc1cc2c(cc1OC)CN(Cc1ccc(OCc3ccccc3)c(OC)c1)CC2	n	100.2
O=C(CCC1CCCC1)N1CCC(Nc2cccnc2)C1 (stereo not drawn)	67	n
CC(=O)Nc1ccc(N2C(=O)CC(NCCc3ccccn3)C2=O)cc1 (stereo not drawn)	n	54.0
Nc1ccc(Oc2cccc(Oc3ccc(N)cc3)c2)cc1	n	52
COc1ccc(CCNC(=O)c2cc3cc([N+](=O)[O-])cc(OC)c3oc2=O)cc1OC	n	n
CC(=O)NC(=Cc1cnc(-c2ccccc2)[nH]1)C(=O)O	n	x
COc1ccc([C@H]2CN(c3ccc(OC)cc3)C(=O)[C@@H]2CC(=O)Nc2ccc(Br)cc2)cc1	n	54.7
COc1ccccc1C(NC(=O)C(C)C)c1ccc2cccnc2c1O (stereo not drawn)	n	99
CCc1ccc(C2=Cc3ccccc3C(CC(=O)C3CC3)N2c2ccc(-c3cncnc3)cc2)cc1 (stereo not drawn)	n	100
CCC(Sc1nnnn1-c1ccccc1)C(=O)Nc1nc2ccccc2s1 (stereo not drawn)	n	52
Cc1cccc(N2COc3ccc(Br)cc3C2)c1	n	99.0
CCN(CC)c1cc2c(c3c1ccn3C)C1CCC2O1 (stereo not drawn)	n	n
Cc1ccc(C)c(NC(=O)Cn2ccc3sccc3c2=O)c1	n	n
O=C1C(=Cc2cccs2)COc2ccccc21	n	x
O=C(c1ccc(Cn2cncn2)cc1)N1CCC(N2CCCCC2)CC1	n	n
c1ccc(CNc2nc(-c3ccncc3)nc3c2CCC3)nc1	n	n
CCN(CC)C(=O)c1cc2c(n1C)CCN(Cc1cccc(C)c1)C2	n	n
Cc1oc2cc(OC(=O)C3CC3)ccc2c(=O)c1-c1ccccc1	n	n
COc1ccc2nc(N3CCC(C(=O)N4CCN(c5ccccn5)CC4)CC3)sc2c1	n	n
O=C(O)Cc1nc(-c2cccnc2)n[nH]1	n	n
Fc1ccc(-c2nnc(-c3ccc(-n4ccnc4)nc3)o2)cc1	n	n
O=[N+]([O-])c1ccc(NC(c2ccccn2)c2ccc3cccnc3c2O)cc1 (stereo not drawn)	n	100
N#Cc1cccc(S(=O)(=O)N2CCC(c3noc(-c4ccc(Cl)cc4)n3)CC2)c1	n	n
COc1ccc(N=c2scc(-c3ccc(I)cc3)n2CCO)cc1	n	66
COc1ccccc1NC(=O)c1cccc2c1C(=O)c1ccccc1-2	n	n
SMILES	Pf apPOL inh	mHTT CaM bind
C/C(=N\OCC(=O)Nc1sc2c(c1C#N)CC(C)(C)NC2(C)C)c1cccs1	n	n
O=c1c2cnn(-c3ccccc3)c2nc(-c2ccccc2F)n1-c1ccccc1	n	n
Cc1cc(NC(=O)c2cnc3scc(C)n3c2=O)no1	n	n
O=C(Nc1nnc(C2CC(=O)N(c3ccccc3)C2)o1)c1ccccc1 (stereo not drawn)	n	n
CC(C)Oc1ccc(CN2CCc3nc(Nc4ccc5c(c4)OCO5)ncc3C2)cc1	n	80.0
O=C(c1ccc(N2CCC3(CC2)OCCO3)c([N+](=O)[O-])c1)N1CCOCC1	n	n
O=C1S/C(=C\c2ccc(O)cc2)C(=O)N1CNc1ccc(I)cc1	n	n
Cc1ccc2c(Nc3cccc(Cl)c3)c(C(=O)N3CCSCC3)cnc2n1	n	n
Oc1ccccc1C1CC(c2ccc3c(c2)OCO3)=NC(c2cccc(F)c2)N1 (stereo not drawn)	n	n
COc1ccc(NC(=O)C2CC(=O)N(C)C(=Nc3ccc(Cl)c(C(F)(F)F)c3)S2)cc1 (stereo not drawn)	n	n
CN1C(=O)C2CCCCN2c2ccc(C(=O)N3CCc4ccccc4C3)cc21 (stereo not drawn)	n	n
COc1ccc(C(=O)N2CCC(c3nncn3C(C)C)CC2)cn1	n	n
CCn1ccc2sc(C)c(C(=O)N3CCN(c4ccc(F)cc4)CC3)c2c1=O	n	54.9
Oc1ccc2ccccc2c1C1Nc2cccc3cccc(c23)N1	x	89
Cc1ccccc1CSc1nc2[nH]ncc2c(=O)n1-c1ccccc1C	n	n
CC(=O)Nc1cccc(N2CC(C(=O)NCCCc3ccccc3)CC2=O)c1 (stereo not drawn)	n	n
Cn1nc(COc2ccc(F)cc2)c2c1CCN(C(=O)Nc1cccc(C(F)(F)F)c1)C2	n	59.3
CCc1ccc(S(=O)(=O)N=C2C=C(Nc3ccc(O)cc3)C(=O)c3ccccc32)cc1	n	72
Cn1nc(COc2cccc(F)c2)c2c1CCN(C(=O)Nc1cccc(Cl)c1)C2	n	n
Cc1ccc(NC(=O)CCC(=O)Nc2ccc(C)c(F)c2)cc1F	n	n
O=C(NC1CC1)c1c2c(nc3ccc(F)cc13)CCC2	n	n
CC(C)CC1C(=O)N(Cc2cn(CCC3OCCO3)nn2)CCS(=O)(=O)N1Cc1ccc(-c2ccc(Cl)c(Cl)c2)cc1 (stereo not drawn)	n	71.8
O=C(NCCc1ccco1)C1CCN(Cc2cc3ccccc3n2Cc2ccccc2)CC1	n	58
CCc1cccc(NC(=O)C2(C)Oc3cccnc3NC2=O)c1 (stereo not drawn)	n	n
CC1(C)CC(=O)C2=C(C1)N=C1c3ccccc3C(=O)C1C2c1cccc([N+](=O)[O-])c1 (stereo not drawn)	n	51!
SMILES	Pf apPOL inh	mHTT CaM bind
Cc1cccc(NC(=O)CN2C(=O)C(c3ccc(F)cc3)=NC23CCCC3)c1C	n	n
Cc1onc(-c2c(Cl)cccc2Cl)c1CSC(=S)N(C)C	n	x
COC(=O)c1ccc2c(=O)n(CCc3ccccc3)c(N3CCSC3)nc2c1	n	n
Oc1cccc(CNc2ccc3[nH]ncc3c2)c1	n	76.9
COc1cccc(OCCSc2nc3ncnc(N)c3[nH]2)c1	n	n
Cn1nc(CC(=O)Nc2ccc(F)c(Cl)c2)c2ccccc2c1=O	n	n
Cc1cccc(C)c1NC(=O)CN1CCC2(CC1)N=C(c1ccc(F)cc1)C(=O)N2	n	n
CC1CC(=O)N(c2ccc(NC3CCCc4ccccc43)c([N+](=O)[O-])c2)C1=O (stereo not drawn)	n	n
O=C(COc1cccc(C(F)(F)F)c1)N1CCN(c2cc(N3CCCCC3)ncn2)CC1	n	n
COc1ccc(NC(=O)c2ccc(OC)c([N+](=O)[O-])c2)cc1OC	n	n
COc1cc(/C=C(\C#N)c2nn(CCO)c(N)c2C#N)cc2c1OCO2	n	n
O=C(NCCc1c[nH]c2ccccc12)C1CCc2nc(N3CCCC3)ncc2C1 (stereo not drawn)	n	53.8
Cc1ccc(NC(=O)Cn2c(C(C)C)nc3c(c2=O)CCN(Cc2ccccc2)C3)cc1	n	n
CC(=O)Nc1ccc(SC[C@H](Cc2ccccc2)N2CCN(CCc3ccccc3)CCC2=O)cc1	n	100
C=CSc1sc(Cl)c(N2CCOCC2)c1[N+](=O)[O-]	n	n
COc1ccc(Nc2nc(Nc3ccc(O)cc3)nc(C)c2[N+](=O)[O-])cc1	n	78
CN(CC(=O)N1CCCCCC1)S(=O)(=O)c1ccc2[nH]c3c(c2c1)CCCC3	n	n
CCn1ccc2sc(C)c(C(=O)N3CCN(c4ccccc4F)CC3)c2c1=O	n	n
O=C(c1ccc(F)cc1)N1CCc2nc(N3CCCC3)nc(N3CCCC3)c2C1	n	56
Cc1nc(C2CCCN(C(=O)Cc3ccccc3F)C2)n[nH]1 (stereo not drawn)	n	n
COc1ccc(C(=O)NCc2nc3ccccc3n2Cc2ccccc2F)cc1OC	n	58
COc1cc2c(cc1OC)CN(Cc1ccccc1Cl)CC2	n	n

Screens as filed in PubChem.
